Source: PubChem
LASV entry inh: qHTS for Inhibitors of binding or entry into cells for Lassa Virus. 4.1% of 18,000 active. Lassa virus pseudotyped entry inhibition, cell-based qHTS. AID 720533, 2013. Potency, µM (series often up to 49.2 µM), most hits filed as inhibitors
Marburg entry: qHTS for Inhibitors of binding or entry into cells for Marburg Virus; Marburg virus pseudotype entry/binding inhibition, cell-based; Potency, µM (series often up to 49.2 µM), hits mostly inhibitors; 6.5% of 18,000 active; AID 720532, 2013
Of the large screens only hits and unclear results are named; the others gave an inactive call; ! = a repeat was not active. Most compounds without a hit are left out; they make up all but 7.1% or so of the library. The call rests on the fitted dose curve; tested in HEK293 cells.

COc1ccccc1C(=O)Nc1cccc(N2CCC(NCc3cnn(-c4ccccc4)n3)CC2)c1	LASV entry inh inconclusive, Marburg entry 11µM
CC[C@H]1OC(=O)[C@H](C)[C@@H](O[C@H]2C[C@@](C)(OC)[C@@H](O)[C@H](C)O2)[C@H](C)[C@@H](O[C@@H]2O[C@H](C)C[C@H](N(C)C)[C@H]2O)[C@](C)(O)C[C@@H](C)CN(C)[C@H](C)[C@@H](O)[C@]1(C)O	LASV entry inh inconclusive, Marburg entry 2.8µM
O=C(NCC1(N2CCOCC2)CCCC1)c1cnn(-c2ncc3c(n2)-c2ccccc2CC3)c1C1CC1	none
COP(=S)(OC)Oc1ccc(S(N)(=O)=O)cc1	none
O=C(O)CCC1CCCC1	none
O=C1[C@@H]2[C@H]3[C@H](O)[C@H](O)CC(=NOC[C@@H](O)COCc4ccco4)[C@H]3CC[C@H]2C(=O)N1c1ccc(F)cc1F	none
CC(=O)OC1CC2C(C)(C)C(O)CC(O)[C@@]2(C)C2CC[C@@]3(C)C(=CC(=O)OC3c3ccoc3)[C@]12C (some centres undefined)	none
CNc1ccccc1C(=O)N1CCc2c([nH]c3ccccc23)C1=O	none
CC(C)(C)n1nc(-c2ccc(Cl)cc2)c2c(N)ncnc21	none
CN1CCN(C2=Nc3ccccc3Cc3ccccc32)CC1	Marburg entry inconclusive
C[C@@H]1[C@H]2Cc3ccc(O)cc3[C@]1(C)CCN2C	Marburg entry inconclusive
CC1=C(\C=C/C(C)=C/C=C\C(C)=C\C(=O)O)C(C)(C)CCC1	Marburg entry inconclusive
Cc1cc(=O)c2c(O)cc(O)c(C)c2o1	none
C[C@H]1[C@H](C)CC[C@]2(C=O)CC[C@]3(C)C(=CC[C@@H]4[C@@]5(C)C[C@@H](O)[C@H](O)[C@@](C)(CO)[C@@H]5CC[C@]43C)[C@H]12	none
Nc1ncnc2c1ccn2[C@@H]1O[C@H](CO)[C@@H](O)[C@H]1O	LASV entry inh 2.51µM, Marburg entry 1.41µM
COC1=C[C@H](C(=O)NC2CCN(Cc3ccccc3)CC2)[C@H](C)[C@@H](c2ccccc2)CC1=O	none
Oc1ccc(Nc2nc(-c3ccc(Cl)cc3)cs2)cc1	LASV entry inh 13µM, Marburg entry inconclusive
Cc1ccc(O)c([C@H](CCN(C(C)C)C(C)C)c2ccccc2)c1	LASV entry inh inconclusive, Marburg entry 10µM
COc1cc2c(cc1OC)[C@H](C)NCC2	none
COc1ccc2c(c1)O[C@@H](c1cccc(C(F)(F)F)c1)[C@H](OC(=O)N[C@H](C)C1CCCCC1)C2=O	none
O[C@@H]1CN(Cc2cccs2)[C@@H](c2ccccc2)C[C@@H]1n1cc(C2CC2)nn1	none
Cc1ccccc1-n1c(C)nc2ccccc2c1=O	LASV entry inh inconclusive
Nc1ncnc2nc[nH]c12	none
FC(F)(F)c1cccc(N2CCNCC2)c1	LASV entry inh 28µM, Marburg entry 28µM
CCCC[C@@H](C)[C@@H](OC(=O)C[C@@H](CC(=O)O)C(=O)O)[C@H](C[C@@H](C)CCCCCC[C@@H](O)C[C@H](O)[C@H](C)N)OC(=O)C[C@@H](CC(=O)O)C(=O)O	none
C/C=C(\C=C\[C@@H](C)C/C=C/CC/C=C/C=C\C[C@@H](OC)/C(C)=C\C=C(C)C)CC(=O)O	none
CC(C)(O)C1O[C@H]2CC[C@@]3(C)[C@@](O)(CC[C@H]4Cc5c([nH]c6ccccc56)[C@@]43C)C2=CC1=O (some centres undefined)	LASV entry inh 32µM!, Marburg entry inconclusive
COC(=O)c1cccc(-c2cc(Cl)c3c(c2)CC(CNC(=O)c2cccnc2)O3)c1 (centres undefined)	none
COc1cc2c(cc1OC)-c1cc(=Nc3c(C)cc(C)cc3C)n(C)c(=O)n1CC2	LASV entry inh 11µM, Marburg entry 13µM
NC12CC3CC(CC(C3)C1)C2	Marburg entry 32µM!
N=C(N)SCCc1ccc(OCc2ccc([N+](=O)[O-])cc2)cc1	Marburg entry 14µM
CCN1C(=O)[C@@H]2[C@H]3[C@H](O)[C@H](O)CC(=NO[C@@H](C)c4cn([C@H](CO)Cc5ccccc5)nn4)[C@@H]3CC[C@H]2C1=O	none (no result: LASV entry inh)
COc1ccc(OC)c(C(=O)N2CCc3c(cnc(C)c3CNS(=O)(=O)N(C)C)C2)c1	Marburg entry inconclusive
O=C(Nc1ccc(/C=C/c2ccc(NC(=O)c3cc(S(=O)(=O)O)c4cccnc4c3O)cc2S(=O)(=O)O)c(S(=O)(=O)O)c1)c1cc(S(=O)(=O)O)c2cccnc2c1O	Marburg entry 3.5µM
COc1ccc2[nH]cc(CCN(C)C)c2c1	none
CN1CCN(CCC(=O)N2c3ccccc3Sc3ccc(C(F)(F)F)cc32)CC1	LASV entry inh inconclusive, Marburg entry 16µM
C[C@@]12CCC(O)C[C@H]1CCC1C2CC[C@]2(C)C(=O)CCC12 (some centres undefined)	none
COc1ccc(OC)c(-c2ccc(O)c(CN3CCc4c([nH]c5ccccc45)C3)c2)c1	LASV entry inh inconclusive, Marburg entry 13µM
NC(=O)CCCCn1ccc(NC(N)=NCC(F)(F)F)n1	none
CCCCCCOc1ccc(C(=N)N(CCCC)CCCC)c2ccccc12	LASV entry inh 13µM, Marburg entry 13µM
CS(=O)(=O)CCNCc1cc(-c2cc3c(Nc4ccc(OCc5cccc(F)c5)c(Cl)c4)ncnc3s2)cs1	Marburg entry inconclusive
Cc1scc2c1N(C(=O)CN1CCN(C)CC1)c1ccccc1NC2=O	none
CC(=O)O[C@@H]1[C@@H](O)C2OC3C=C(C)C(=O)[C@@H](O)[C@]3(CO)C1(C)C21CO1 (some centres undefined)	LASV entry inh 0.56µM, Marburg entry 0.35µM
CC[C@@]1([C@@H]2O[C@@H]([C@H]3O[C@@](O)(CO)[C@H](C)C[C@@H]3C)C[C@@H]2C)CC[C@H]([C@]2(C)CC[C@]3(C[C@H](O)[C@@H](C)[C@@H]([C@@H](C)[C@@H](OC)[C@H](C)C(=O)O)O3)O2)O1 (stereo in doubt)	LASV entry inh 2.8µM!, Marburg entry 4µM!
Cc1cccc(CNc2cc(-c3ccccc3CN(C)C)ncn2)c1	Marburg entry 6.3µM
COC(=O)C1=C(C(=O)OC)[C@@H]2N(Cc3ccccc3)c3ccccc3[C@@]23C[C@@H](CO)N=C3N1	none
CCCCNC(=O)NS(=O)(=O)c1ccc(N)cc1	LASV entry inh inconclusive
OCCN1CCN(CCCN2c3ccccc3Sc3ccc(C(F)(F)F)cc32)CC1	LASV entry inh 16µM!, Marburg entry 7.1µM
O=C(CN1Cc2ccccc2OC(c2ccsc2)C1)NCc1ccc2c(c1)OCO2 (centres undefined)	none
COC1=CC(C)C2CC3OC(=O)CC4C(C)=C(OC)C(=O)C([C@]2(C)C1=O)[C@]34C (some centres undefined)	none
Nc1ncn([C@@H]2O[C@H](CO)[C@@H](O)[C@H]2O)c(=O)n1	LASV entry inh 6.31µM, Marburg entry inconclusive
O=c1c(O)c(-c2ccccc2)oc2cc(O)cc(O)c12	none
C#C[C@]1(O)CC[C@H]2[C@@H]3CCC4=CC(=O)CCC4=C3C=C[C@@]21CC	LASV entry inh inconclusive
[C-]#[N+]c1cc(-c2ccncc2)c(C)[nH]c1=O	LASV entry inh inconclusive
C[C@H]1CCCC=CC2C[C@H](O)C[C@@H]2[C@H](O)C=CC(=O)O1 (some centres undefined)	LASV entry inh inconclusive, Marburg entry 35µM
O=[N+]([O-])c1cccc(S(=O)(=O)NCCNS(=O)(=O)c2cccc([N+](=O)[O-])c2)c1	none
CC(=CCO)CCO	none
CC[C@@H]1OC(=O)[C@@H](C)[C@H](O[C@H]2C[C@@](C)(OC)[C@@H](O)[C@H](C)O2)C(C)[C@H](O[C@H]2O[C@@H](C)C[C@@H](N(C)C)[C@@H]2O)[C@@](C)(O)C[C@H](C)C(=O)[C@@H](C)[C@H](O)[C@@]1(C)O (some centres undefined)	Marburg entry inconclusive
